Data from PubChem BioAssay AID1159580 (chemical genetic matrix, 2015).
“And” between values parts separate entries of the source, which are not always exact repeats. Equal values may be shown once. Screen size: about 5,500 compounds; about 2,000 (36%) were called active. Another 18% or so got no clear call; they are omitted. No stated cut-off is given here; in the data, active means normalized growth mostly below about 0.91 (no sharp cut-off); inconclusive means no clear call, values can overlap the other calls; inactive means mostly above about 0.92. This is one part of the list.

Experiment: chemical genetic growth profiling, strain panel (AID 1159580);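 further: tested at 20 µM; growth read once vehicle control cultures reached saturation at 30 °C; 1 = growth at the plate median or of vehicle wells; lower values mean less growth of the strain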
Conditions: growth OD
[1] = S. cerevisiae deletion strains, locus YAL013W, strain DEP1, active compounds read low
[2] = S. cerevisiae deletion strains, locus YAL040C, strain CLN3, active compounds read low
[3] = S. cerevisiae deletion strains, locus YCL061C, strain MRC1 (second series), active compounds read low
[4] = S. cerevisiae deletion strains, locus YDR150W, strain NUM1, active compounds read low
[5] = S. cerevisiae deletion strains, locus YER002W, strain NOP16, active compounds read low
[6] = S. cerevisiae deletion strains, locus YMR307W, strain GAS1, active compounds read low
[7] = S. cerevisiae deletion strains, locus YNL128W, strain TEP1, active compounds read low
[8] = S. cerevisiae deletion strains, locus YNL153C, strain GIM3, active compounds read low
[9] = S. cerevisiae deletion strains, locus YNL175C, strain NOP13, active compounds read low
[10] = S. cerevisiae deletion strains, locus YNL197C, strain WHI3, active compounds read low
[11] = S. cerevisiae deletion strains, locus YNL224C, strain SQS1, active compounds read low
[12] = S. cerevisiae deletion strains, locus YOR083W, strain WHI5 (second series), active compounds read low
[13] = S. cerevisiae deletion strains, locus YPL055C, strain LGE1, active compounds read low
[14] = S. cerevisiae deletion strains, locus YJR075W, strain HOC1, active compounds read low
[15] = S. cerevisiae deletion strains, locus YPL241C, strain CIN2, active compounds read low

Measured: normalized growth

CCN1C(=O)C=CC1=O
inactive: [1] 1.04 | [2] 1 | [3] 1.01 | [4] 1.01 | S. cerevisiae deletion strains, locus YDR363W, strain ESC2, active compounds read low 0.992 | [5] 1 | [6] 1.02 | [7] 1.03 | [8] 1.02 | [9] 1.01 | [10] 1.01 | [11] 1 | [12] 1.07 | [13] 1.09

CC12C(=O)OC(=O)C1(C)C1CCC2O1 (configuration not stated)
inactive: [2] 0.905 | [3] 0.975 | [5] 0.925 | [14] 1.04 | [7] 0.954 | [13] 1.05 | [15] 0.967
active: [9] 0.887 | [10] 0.879 | [11] 0.911 | [12] 0.85

C[C@@]12C(=O)OC(=O)[C@]1(C)C1CCC2O1
active: S. cerevisiae deletion strains, locus YBR021W, strain FUR4, active compounds read low 0.808 | S. cerevisiae deletion strains, locus YBR229C, strain ROT2, active compounds read low 0.913 | S. cerevisiae deletion strains, locus YCL029C, strain bik1, active compounds read low 0.685 | S. cerevisiae deletion strains, locus YDL074C, strain BRE1, active compounds read low 0.662 | S. cerevisiae deletion strains, locus YDL185W, strain tfp1, active compounds read low 0.106 | S. cerevisiae deletion strains, locus YDL192W, strain arf1, active compounds read low 0.87 | S. cerevisiae deletion strains, locus YDR101C, strain arx1, active compounds read low 0.715 | S. cerevisiae deletion strains, locus YDR162C, strain NBP2, active compounds read low 0.824 | S. cerevisiae deletion strains, locus YDR318W, strain mcm21, active compounds read low 0.681 | S. cerevisiae deletion strains, locus YDR388W, active compounds read low 0.85 | S. cerevisiae deletion strains, locus YDR502C, strain sam2, active compounds read low 0.826 | S. cerevisiae deletion strains, locus YEL061C, strain CIN8, active compounds read low 0.91 | S. cerevisiae deletion strains, locus YER155C, strain BEM2, active compounds read low 0.887 | S. cerevisiae deletion strains, locus YER167W, strain BCK2, active compounds read low 0.895 | S. cerevisiae deletion strains, locus YGL078C, strain dbp3, active compounds read low 0.15 | S. cerevisiae deletion strains, locus YGL086W, strain mad1, active compounds read low 0.911 | S. cerevisiae deletion strains, locus YGR135W, strain pre9, active compounds read low 0.785 | S. cerevisiae deletion strains, locus YHR030C, strain SLT2, active compounds read low 0.0503 and 0.0957 | S. cerevisiae deletion strains, locus YHR079C, strain IRE1 (second series), active compounds read low 0.782 | S. cerevisiae deletion strains, locus YHR079C, strain IRE1, active compounds read low 0.173 | S. cerevisiae deletion strains, locus YHR094C, strain hxt1, active compounds read low 0.861 | S. cerevisiae deletion strains, locus YHR129C, strain ARP1, active compounds read low 0.877 | S. cerevisiae deletion strains, locus YHR200W, strain rpn10, active compounds read low 0.82 | S. cerevisiae deletion strains, locus YIL125W, strain kgd1, active compounds read low 0.23 | S. cerevisiae deletion strains, locus YIR030C, strain dcg1, active compounds read low 0.869 | S. cerevisiae deletion strains, locus YJL095W, strain BCK1, active compounds read low 0.0568 and 0.105 | S. cerevisiae deletion strains, locus YJL168C, strain set2, active compounds read low 0.798 | S. cerevisiae deletion strains, locus YJR066W, strain TOR1, active compounds read low 0.049 | S. cerevisiae deletion strains, locus YKL009W, strain mrt4, active compounds read low 0.169 | S. cerevisiae deletion strains, locus YKL068W, active compounds read low 0.288 | S. cerevisiae deletion strains, locus YKL085W, strain MDH1 (second series), active compounds read low 0.17 | S. cerevisiae deletion strains, locus YKL085W, strain MDH1, active compounds read low 0.17 | S. cerevisiae deletion strains, locus YKR001C, strain vps1, active compounds read low 0.658 | S. cerevisiae deletion strains, locus YLR102C, strain apc9, active compounds read low 0.833 | S. cerevisiae deletion strains, locus YLR113W, strain HOG1, active compounds read low 0.182 | S. cerevisiae deletion strains, locus YLR268W, strain sec22, active compounds read low 0.78 | S. cerevisiae deletion strains, locus YLR371W, strain rom2, active compounds read low 0.879 | S. cerevisiae deletion strains, locus YML016C, strain PPZ1, active compounds read low 0.91 | S. cerevisiae deletion strains, locus YML032C, strain rad52, active compounds read low 0.69 | S. cerevisiae deletion strains, locus YML124C, strain tub3, active compounds read low 0.853 | S. cerevisiae deletion strains, locus YMR078C, strain ctf18, active compounds read low 0.753 | S. cerevisiae deletion strains, locus YMR223W, strain ubp8, active compounds read low 0.8 | S. cerevisiae deletion strains, locus YMR263W, strain SAP30, active compounds read low 0.877 | S. cerevisiae deletion strains, locus YNL067W, strain RPL9B, active compounds read low 0.841 | [8] 0.671 | S. cerevisiae deletion strains, locus YNL183C, strain NPR1, active compounds read low 0.0569 | S. cerevisiae deletion strains, locus YNL250W, strain rad50, active compounds read low 0.144 | S. cerevisiae deletion strains, locus YNL271C, strain bni1, active compounds read low 0.521 | S. cerevisiae deletion strains, locus YNL298W, strain CLA4, active compounds read low 0.162 | S. cerevisiae deletion strains, locus YNL322C, strain KRE1, active compounds read low 0.923 | S. cerevisiae deletion strains, locus YNR052C, strain pop2, active compounds read low 0.791 | S. cerevisiae deletion strains, locus YOL147C, strain pex11, active compounds read low 0.825 | S. cerevisiae deletion strains, locus YOR069W, strain VPS5, active compounds read low 0.917 | S. cerevisiae deletion strains, locus YOR136W, strain idh2, active compounds read low 0.906 | S. cerevisiae deletion strains, locus YOR144C, strain elg1, active compounds read low 0.703 | S. cerevisiae deletion strains, locus YOR231W, strain MKK1, active compounds read low 0.147 | S. cerevisiae deletion strains, locus YOR316C, strain cot1, active compounds read low 0.854 | [13] 0.601 | S. cerevisiae deletion strains, locus YPL256C, strain CLN2, active compounds read low 0.167 | S. cerevisiae deletion strains, locus YPR119W, strain clb2, active compounds read low 0.861 | S. cerevisiae deletion strains, locus YPR141C, strain kar3, active compounds read low 0.113 | S. cerevisiae deletion strains, locus YPR163C, strain tif3, active compounds read low 0.585 | S. cerevisiae deletion strains, locus YPR167C, strain met16, active compounds read low 0.786 | S. cerevisiae deletion strains, strain wtn01, active compounds read low 0.834
inactive: [1] 0.966 | S. cerevisiae deletion strains, locus YDL035C, strain GPR1, active compounds read low 0.919 | S. cerevisiae deletion strains, locus YDL101C, strain DUN1, active compounds read low 0.971 | S. cerevisiae deletion strains, locus YDL134C, strain PPH21, active compounds read low 0.939 | [4] 0.926 | S. cerevisiae deletion strains, locus YER110C, active compounds read low 0.902 | S. cerevisiae deletion strains, locus YGL248W, strain PDE1, active compounds read low 0.932 | S. cerevisiae deletion strains, locus YGR078C, strain PAC10, active compounds read low 0.869 | S. cerevisiae deletion strains, locus YGR229C, strain SMI1, active compounds read low 1.02 | S. cerevisiae deletion strains, locus YGR252W, strain gcn5, active compounds read low 0.848 | S. cerevisiae deletion strains, locus YIL066C, strain RNR3, active compounds read low 0.924 | S. cerevisiae deletion strains, locus YIL073C, strain SPO22, active compounds read low 0.968 | S. cerevisiae deletion strains, locus YJL134W, strain LCB3, active compounds read low 0.929 | S. cerevisiae deletion strains, locus YJL187C, strain SWE1 (second series), active compounds read low 0.895 | S. cerevisiae deletion strains, locus YJR043C, strain POL32, active compounds read low 0.862 | [14] 0.964 | S. cerevisiae deletion strains, locus YKL190W, strain CNB1, active compounds read low 0.94 | S. cerevisiae deletion strains, locus YLR039C, strain RIC1, active compounds read low 0.918 | S. cerevisiae deletion strains, locus YLR058C, strain SHM2, active compounds read low 0.931 | S. cerevisiae deletion strains, locus YLR262C, strain YPT6, active compounds read low 1 | S. cerevisiae deletion strains, locus YLR330W, strain CHS5, active compounds read low 0.923 | S. cerevisiae deletion strains, locus YLR342W, strain FKS1 (second series), active compounds read low 1.11 | S. cerevisiae deletion strains, locus YLR418C, strain cdc73, active compounds read low 0.949 | [6] 1.13 | [7] 0.944 | S. cerevisiae deletion strains, locus YNL233W, strain BNI4, active compounds read low 0.923 | S. cerevisiae deletion strains, locus YNL307C, strain MCK1, active compounds read low 0.922 | S. cerevisiae deletion strains, locus YOL006C, strain TOP1, active compounds read low 0.835 | S. cerevisiae deletion strains, locus YOL012C, strain htz1 0.4 | S. cerevisiae deletion strains, locus YOR061W, strain CKA2, active compounds read low 0.905 | S. cerevisiae deletion strains, locus YOR184W, strain ser1, active compounds read low 0.939 | [15] 0.932 | S. cerevisiae strains, strain wild type, active compounds read low 0.94
